Assay results as given in article PMC6925144, “A prospective compound screening contest identified broader inhibitors for Sirtuin 1” (Scientific Reports, 2019).
Whole data set: some 3,200 compounds, median “TSA(without NAD+) / Primary screening (TSA) / delta Tm (K)” near -0.07, cut for the highest 2% near 0.37. The sample as a whole holds a higher share of the highest values than the screen did.

The compounds below were run against NAD-dependent deacetylase Sirtuin 1 (human, UniProt Q96EB6) (assay: primary screen, delta tm). Conditions: 10 µM.
Set-up: single well (n = 1)
Experimental: A total of 3,192 compounds extracted from the proposed lists were first screened by thermal shift assay (TSA), which determined a melting temperature shift (ΔTm) of Sirtuin 1 upon the addition of a test compound at a concentration of 10 µM (n = 1) with primary hit criteria of ΔTm > 0.45 K or ΔTm < −1.5 K. Primary hits (48 compounds) were retested in the same assay at three concentrations (5, 10, 20 µM, n = 4) for hit confirmation and for dose-dependency check. Secondary hits (41 compounds) were checked their selectivity for Sirtuin 1 based on counterscreening on unrelated protein targets (bovine carbonic anhydrase (CA) and recombinant SH2 domain of hABL1 kinase (ABL1)) at three different concentrations (5, 10, 20 µM, n = 4), which yielded 38 hit compounds, hereafter referred to as TSA hits. The TSA screening above was conducted in the absence of NAD+.

Chain of NAD-dependent deacetylase Sirtuin 1 (Q96EB6 2-747 limits assumed): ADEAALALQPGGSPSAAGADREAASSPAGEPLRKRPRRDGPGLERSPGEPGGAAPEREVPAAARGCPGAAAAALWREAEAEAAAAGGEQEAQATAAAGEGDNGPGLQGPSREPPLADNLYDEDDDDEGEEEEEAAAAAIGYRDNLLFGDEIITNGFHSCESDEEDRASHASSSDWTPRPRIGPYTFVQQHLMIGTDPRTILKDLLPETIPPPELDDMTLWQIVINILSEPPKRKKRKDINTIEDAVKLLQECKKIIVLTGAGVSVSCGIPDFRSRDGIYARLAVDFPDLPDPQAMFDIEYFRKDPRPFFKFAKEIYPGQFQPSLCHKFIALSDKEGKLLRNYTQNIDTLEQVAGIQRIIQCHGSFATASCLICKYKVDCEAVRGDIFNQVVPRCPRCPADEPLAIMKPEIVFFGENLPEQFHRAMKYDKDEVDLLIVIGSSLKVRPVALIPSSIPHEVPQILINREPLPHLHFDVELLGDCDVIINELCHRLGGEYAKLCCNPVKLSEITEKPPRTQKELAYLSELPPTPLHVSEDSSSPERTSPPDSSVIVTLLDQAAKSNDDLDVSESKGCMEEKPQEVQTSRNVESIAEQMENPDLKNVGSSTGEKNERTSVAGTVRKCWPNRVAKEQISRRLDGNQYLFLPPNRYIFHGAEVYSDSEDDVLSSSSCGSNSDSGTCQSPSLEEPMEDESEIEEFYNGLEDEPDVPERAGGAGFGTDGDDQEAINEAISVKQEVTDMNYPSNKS

| Compound | TSA(without NAD+) / Primary screening (TSA) / delta Tm (K) |
| --- | --- |
| Cc1sc2ncnc(N3CCC(C(N)=O)CC3)c2c1C | -0.11 |
| COCCNc1nnc(SCc2cc(=O)oc3c(C)c(O)ccc23)s1 | -0.74 |
| CC(Nc1ccnc(CC#N)c1)C(=O)N1CCCCC1C (stereo not shown) | -0.28 |
| CCOc1cc(/C=N/NC(=O)c2cc3c(s2)CCCC3)ccc1OCC(=O)Nc1cccc(C(F)(F)F)c1 | 5.11 |
| O=C(Nc1cccc(Cn2[nH]c(=O)ccc2=O)c1)c1cccc(Oc2ccccc2)c1 | -0.13 |
| CCCOCC(=O)O | -0.13 |
| Cc1nc(N2CCC(C(N)=O)CC2)c2c3c(sc2n1)CCCC3 | 0.56 |
| O=C(Nc1ccc(Oc2ncccn2)cc1)c1ccc(S(=O)(=O)Nc2ccc(F)cc2)cc1 | -0.11 |
| CC(O)CC(C)(C)CNC(=O)Nc1ccc(F)cc1 (stereo not shown) | -0.13 |
| Oc1cccc2c1Cc1c-2nc2ccc(Cl)cc2c1-c1ccccc1Cl | 0.38 |
| O=C(CC12CC3CC(CC(C3)C1)C2)NN/C=C1/C(=O)N(Cc2ccccc2)C(=O)c2ccccc21 | 0.32 |
| O=C1CCCN1c1cccc(NS(=O)(=O)c2cccc(F)c2)c1 | -0.02 |
| Cc1sc(NC(=O)C2CCN(c3ncc(C(F)(F)F)cc3Cl)CC2)c(C(N)=O)c1C | 0.28 |
| COc1ccc(-c2nn(-c3ccccc3)cc2CN(CCCCCCN(Cc2cn(-c3ccccc3)nc2-c2ccc(OC)cc2)C(=O)CCC(=O)O)C(=O)CCC(=O)O)cc1 | 0.37 |
| COc1ccc(N(C)S(=O)(=O)c2cccc(C(=O)Nc3ccc(C)cc3)c2)cc1 | 0.17 |
| O=C1/C(=C/c2ccc(Br)cc2F)Cc2c(O)cccc21 | -0.03 |
| N#CC(C(=O)c1ccc(NS(=O)(=O)c2ccccc2)cc1)c1nc(-c2ccccn2)cs1 (stereo not shown) | 0.46 |
| CCN(CC)CCNC(=O)c1ccc(NC(=O)CC2CCCC2)cc1 | 0.07 |
| COc1ccc(N2C(=O)/C(=C/NNC(=O)C34CC5CC(CC(C5)C3)C4)c3ccccc3C2=O)cc1 | 0.43 |
| O=C(CCc1c[nH]c2ccccc12)Nc1ccc2nc[nH]c(=O)c2c1 | 0.26 |
| O=C1/C(=C/c2cccc(O)c2)Oc2cc(O)ccc21 | -0.21 |
| c1nc(N2CCNCC2)c2sccc2n1 | -0.08 |

| Compound | TSA(without NAD+) / Primary screening (TSA) / delta Tm (K) |
| --- | --- |
| CCSCCOC(=O)c1ccc2[nH]c(C(F)F)nc2c1 | -0.04 |
| Cc1ccc(N(C)S(=O)(=O)c2cccc(C(N)=O)c2)cc1 | -0.11 |
| O=C(C1=C(O)C(=O)N(CCCN2CCOCC2)C1c1ccco1)c1ccco1 (stereo not shown) | -0.22 |
| O=C(/C=C/c1ccc(F)cc1)NCCCn1ccc2ccccc21 | 0.08 |
| NC(=O)c1ccc(OCC(=O)NC(=O)NCc2cccs2)cc1 | 0.03 |
| Cc1ccc2c(c1)c(=O)n(C)c1nnc(CN3CCc4ccccc4C3)n21 | -0.32 |
| CC(C)Oc1ccc(C(=O)C2=C(O)C(=O)N(CCCN3CCOCC3)C2c2ccncc2)cc1 (stereo not shown) | -0.07 |
| Cc1cccc2c(CC(=O)O)c(-c3ccccc3)[nH]c12 | -0.02 |
| Cc1sc2nc(-c3cccs3)nc(N3CCC(C(N)=O)CC3)c2c1C | 0.58 |
| CN(c1cccc(Cl)c1)S(=O)(=O)c1cccc(C(=O)Nc2ccc(C(N)=O)cc2)c1 | 0.08 |
| CC1CCC(NN)CC1 (stereo not shown) | -0.08 |
| CCc1c(C)c(C#N)c2nc3ccccc3n2c1Cl | -0.08 |
| Cc1ccc2c(CC(=O)Nc3ccccc3Cc3ccccc3)coc2c1 | 0.07 |
| NC(=O)C1CCN(c2ncnc3sc4c(c23)CCCC4)CC1 | 0.28 |
| NC(=O)C1CCN(c2nc(CN3CCCCC3)nc3sc4c(c23)CCC4)CC1 | 0.07 |
| O=C(COc1ccccc1C(=O)Nc1ccc(S(=O)(=O)Nc2nccs2)cc1)Nc1cccc(C(F)(F)F)c1 | 0.98 |
| COc1ccc(N(C)S(=O)(=O)c2cccc(C(=O)Nc3sc4c(c3C(N)=O)CCC(C)C4)c2)cc1 (stereo not shown) | 0.08 |
| COc1ccc(C(N)=O)cc1NC(=O)c1nc2nc(C)cc(C)n2n1 | -0.15 |
| CC(C)(C)c1ccc(OCC(=O)NNC(=O)c2cccnc2O)cc1 | 0.17 |
| Cc1ccc(-c2nn(-c3ccccc3)cc2C(=O)Nc2cccc(S(=O)(=O)N3CCOCC3)c2)cc1 | 0.07 |
| Cc1ccc(Nc2nc(CSc3nnc(NCc4ccco4)s3)cs2)cc1 | -0.17 |
| COc1cccc(NC(=S)Nc2cccc(S(=O)(=O)N(C)c3ccccc3)c2)c1 | -0.03 |

| Compound | TSA(without NAD+) / Primary screening (TSA) / delta Tm (K) |
| --- | --- |
| Cc1ccc(C23CC4CC(CC(C(=O)OCC(N)=O)(C4)C2)C3)cc1C | -0.22 |
| Nc1nc(-c2c(-c3ccccc3)[nH]c3ccccc23)cs1 | 0.09 |
| CC(NC(=O)COC(=O)c1ccc2c(c1)S(=O)(=O)c1ccccc1C2=O)C12CC3CC(CC(C3)C1)C2 (stereo not shown) | 0.17 |
| CC1CCc2[nH]c3ccc(C(=O)OCC(=O)NC(=O)NC45CC6CC(CC(C6)C4)C5)cc3c2C1 (stereo not shown) | 0.27 |
| CN(C)c1ccnc(N2CCCC(N3CCNC3=O)C2)n1 (stereo not shown) | -0.18 |
| Cc1sc2ncnc(N3CCC(C(=O)Nc4sc5c(c4C(N)=O)CCCC5)CC3)c2c1C | 0.16 |
| CCCCOC(=O)c1ccc(NC(=O)COC(=O)CNC(=O)C23CC4CC(CC(C4)C2)C3)cc1 | 0.48 |
| COc1ccc(N(C)S(=O)(=O)c2cccc(C(=O)Nc3cccc(Br)c3)c2)cc1 | 0.38 |
| COc1ccc(C(=O)NCCc2ccc(-c3csc(C)n3)s2)cc1 | 0.07 |
| COc1ccccc1NC(=O)COc1ccc(C(=O)OCC(=O)NC23CC4CC(CC(C4)C2)C3)cc1OC | 0.08 |
| CN(c1ccccc1)S(=O)(=O)c1cccc(NC(=O)c2ccc(C(N)=O)cc2)c1 | 0.02 |
| CN(c1cccc(Cl)c1)S(=O)(=O)c1cccc(C(=O)Nc2ncc(C(N)=O)s2)c1 | 0.37 |
| CS(=O)(=O)c1cccc(C(=O)N(Cc2ccccc2)c2ccccc2)c1 | -0.13 |
| CC(NC(=O)COC(=O)CCCN1C(=O)c2cccc3cccc(c23)C1=O)C12CC3CC(CC(C3)C1)C2 (stereo not shown) | -0.34 |
| Cc1ccc(C23CC4CC(CC(C(=O)OC(C)C(=O)Nc5ccc(S(N)(=O)=O)cc5)(C4)C2)C3)cc1C (stereo not shown) | 0.48 |
| CN(c1ccccc1)S(=O)(=O)c1cccc(C(=O)Nc2sccc2C(N)=O)c1 | 0.38 |
| Cc1ccc(C(=Nc2c(C)cc(C)cc2C)c2ccc(C)cc2)cc1 | -0.04 |
| O=C(Nc1ccc(OC(F)F)c(Cc2ccccc2)c1)C1=COCCO1 | -0.12 |
| CCCNC(=O)Nc1ccc(OC)cc1 | -0.12 |
| COc1ccc(C(=O)C2=C(O)C(=O)N(CCCN3CCOCC3)C2c2ccc(OC)cc2)cc1 (stereo not shown) | -0.13 |
| CN(C(=O)Cc1ccc(NC(=O)NCc2ccc(-n3cncn3)nc2)cc1)c1ccccc1 | 0.08 |
| NC(=O)c1c(NC(=O)C2CCN(c3ncc(C(F)(F)F)cc3Cl)CC2)sc2c1CCC2 | 0.39 |

| Compound | TSA(without NAD+) / Primary screening (TSA) / delta Tm (K) |
| --- | --- |
| CSc1cccc(NC(=O)c2cccc(S(=O)(=O)N(C)c3ccc(C)cc3)c2)c1 | 0.35 |
| NC(=O)NCc1ccc(C(=O)Nc2nc(-c3c[nH]c(C(N)=O)c3)cs2)cc1 | -0.03 |
| CCC(N)C(N)=O (stereo not shown) | -0.22 |
| CC(=O)Nc1ccc(NC(=O)c2cccc(S(=O)(=O)N(C)c3ccc(C)cc3)c2)cc1 | -0.11 |
| O=C1/C(=C/c2ccccc2)Oc2cc(O)ccc21 | 0.08 |
| CCS(=O)(=O)Nc1ccc(S(=O)(=O)Nc2nccs2)c(OC)c1 | -0.18 |
| COc1ccc(NC(=O)COc2ccc(C(=O)NCC34CC5CC(CC(C5)C3)C4)cc2OC)cc1 | -0.34 |
| Cc1ccc(S(=O)(=O)N2CCN(C(=O)CSc3nnc(NCc4ccco4)s3)CC2)cc1 | 0.16 |
| Cc1ccc(N(C)S(=O)(=O)c2cccc(C(=O)Nc3ccc4c(c3)C(=O)N(C)C4=O)c2)cc1 | 0.45 |
| CCS(=O)(=O)N1CCN(c2ccc(C(N)=O)cc2)CC1 | -0.15 |
| C=CCOc1cccc(C2C(C(=O)c3ccco3)=C(O)C(=O)N2CCCN2CCOCC2)c1 (stereo not shown) | -0.08 |
| CC(OC(=O)c1cccc(S(=O)(=O)Nc2ccc(F)cc2)c1)c1nc2ccccc2c(=O)[nH]1 (stereo not shown) | 0.02 |
| CN(c1ccccc1)S(=O)(=O)c1cccc(C(=O)Nc2ccccc2)c1 | 0.12 |
| O=C(Cn1[nH]c(=O)c2ccccc2c1=O)Nc1ccc(N2CCN(Cc3ccccc3)CC2)cc1 | 0.02 |
| O=C(CCc1c[nH]c2ccccc12)Nc1cccc(S(=O)(=O)NCc2ccco2)c1 | -0.01 |
| O=c1cc(CSc2nnc(-c3ccccc3)o2)c2cc3c(cc2o1)CCC3 | -0.18 |
| Cc1cc(S(=O)(=O)NCc2ccc(C(N)=O)cc2)sc1Cl | -0.11 |
| O=C1NC(=S)N/C1=C\c1ccccc1OCc1ccc(C(=O)O)cc1 | 0.38 |
| CC1(C)C(=O)Nc2ccccc2N1C(=O)CNc1cccc2c1CCCC2 | -0.24 |
